In the supplement of paper PMC11417369:
± gives the standard deviation of the averaged measurements. The full ranking holds about 25,000 sequences; the median of “ln(normalized median fluorescence intensity)” is about 7.9, and the highest 2% start at about 11. The full list was thinned out, with the highest values kept by preference.

test system: PfAP2-I AP2 domain 3 (GST-tagged); experiment: gcPBM binding intensity (ln(normalized median fluorescence intensity)); higher = stronger DNA binding
Method in brief: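 GST-tagged P. falciparum DNA-binding domains produced in E. coli were incubated for 1 h on an Agilent 4 × 180k array of primer-extended double-stranded 36-bp intergenic genomic probes with negative controls. Binding intensity is the highest Masliner-normalised natural-log median intensity across replicate spots of either probe orientation, with bound protein detected by Alexa488 anti-GST antibody at 488 nm.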

Sequence | gcPBM binding intensity (ln)
TTTTTTTTTTTCGGGGGTACTAATATATTATTAATA [XGTACX_site7809] | 10.8 ± 0.47
TATAAAAAAAAAAAATATATATATATATAAATATAA [TGCATGCA_negctrl_site367] | 7.28 ± 0.37
AGGATATAAAGTTGTGCATGTCAAGTGCACCGTATT [TGCATGCA_site451] | 11 ± 0.35
ACAATATGCAAAAAGTGTACACATTCATTTATATAA [XGTACX_site1061] | 8.34 ± 0.32
TATATTTATTATAACACACACATATAAATATTATAG [CACACA_site6726] | 7.95 ± 0.48
ATATGTATGTATTTATTATTGTGCATTGTATTTATA [CACACA_negctrl_site664] | 9.36 ± 0.38
ATATATTATATTATATGTACTTAAAAAAGTGCAAAG [XGTACX_site318] | 8.485 ± 0.035
TCCTTTATTTTTAAAGTGCATATACATGTACATTAT [GTGCAC_site9445] | 9.675 ± 0.078
TTATTAAATATAAATATGTATCTTTTATGTTATATT [CACACA_negctrl_site306] | 7.29 ± 0.44
GAAAATATAAAAAAAAGTACATTTTCTCTAAATATA [XGTACX_site2441] | 7.57 ± 0.35
ATATATAATTCCCAAGTGCATTTATTTTAATTATTA | 10.2 ± 0.12
TACAAACACCCATATACACACAAAAAAAAAATAAAA [CACACA_site5421] | 7.78 ± 0.31
TCTACAATTATAATTACACACTATAAAAAAGAAAGA [CACACA_site2984] | 7.96 ± 0.35
ATTAATGATTTTTGTTGTACATTATTAATTTACATT [XGTACX_site544] | 7.83 ± 0.46
AAATAACCCACGTGCATGCACTTCAATAACTGAACT | 11.3 ± 0.14
AATATTATAAATGATACACACTTAAAATACACGCAC [CACACA_site7305] | 8.71 ± 0.22
TATAAATATTTATGTACACACATATACATGTTGAAT [CACACA_site5684] | 7.95 ± 0.43
CAAACCCACCAACACACACACACAAAAATGATTAAA [CACACA_site2432] | 8.03 ± 0.23
TTCAAAAGATATATCGTGCACATATATATGATGAAA | 11.155 ± 0.007
ATTATCAATATGAAGGTGCATTTAAATAATATTTAC | 11.3 ± 0.7
AATATTTTTCAATTTCATGTGCATTCATTGAAGTTA [CACACA_negctrl_site1232] | 8.76 ± 0.37
AAATGAAATAAAATCATATATTTATAATTATTATAA [TGCATGCA_negctrl_site612] | 7.27 ± 0.41
TAATTTCTTAGGTATTGTACAAATATTATATGATAT [XGTACX_site256] | 7.55 ± 0.59
GCACACATATAATAATGTACATATATATATTTAAAA [XGTACX_site4561] | 7.96 ± 0.44

Sequence | gcPBM binding intensity (ln)
ACTCTCTTATATTAAACACACATATTTATAGGTATA [CACACA_site7302] | 8.07 ± 0.45
TTTTGAATTAAACAAGCATGCTTTATTTACTTCTTA [TGCATGCA_site289] | 7.59 ± 0.86
CACGAACACAAACACAAACACACATCATATATATAT [CACACA_site1322] | 9.25 ± 0.16
ATATATACATATAAATGTACATAATTATTATGCACA [XGTACX_site1261] | 11.3 ± 0.82
TAGGAAAAAAATACAGTGCAATTTTTATATAAATAA [GTGCAC_site9979] | 8.62 ± 0.5
AGGCACGTGTTATATACACACATAATCAAATAAACT [CACACA_site7852] | 8.11 ± 0.61
TATAATATATGTATATGTACTTATGTTGAGAAACAT [XGTACX_site2117] | 7.72 ± 0.59
TTTTTTTTTTTTTTGTGTACATATAATGCACATTAT [XGTACX_site6505] | 11.1 ± 0.93
AATATAATATAATGCACACATAAACAAAAAAAAAAA [CACACA_site783] | 11.2 ± 1
TGGGAAAAAATATATGCACACCCCCCAAAAAAAAAA [CACACA_site8696] | 11.5 ± 0.52
ATAATATTTTAATGCACACACACAAAAAAAAAAAAA [CACACA_site2891] | 11.2 ± 0.61
AAAAATATAATATATGCACACATACATACATATATA [CACACA_site7915] | 9.06 ± 0.057
TGTTTTTCATAGTGCACACATAACCAAAAATAGTAT [CACACA_site3150] | 11.5 ± 0.67
TTAGAAAAATTATATATACACACTTATATTTATATA [CACACA_site2821] | 7.28 ± 0.4
ATATATATATCAACAACACACGATTAACTAAAAAAA [CACACA_site302] | 8.8 ± 0.19
AATATAAACCCAAACACACACATATATATATATATA [CACACA_site268] | 9.4 ± 0.37
CACCCTTTACACAAGGTGCATACTTTATTATATTTT [GTGCAC_site9778] | 9.305 ± 0.049
TCCGCATGTACATGGGTGCACATAACACCCATTTAA [GTGCAC_site9881] | 10.4 ± 0.44
TATATATATTTTTGTGTGCACTATAATATGAAAATA | 11.4 ± 0.45
TTATGTTCTTTAAAACCACACACCCCCCAACCCCCC [CACACA_site8742] | 10.9 ± 0.44
AGACAAAATGTTTGAAGTACTTTTTATCAAATTAAA [XGTACX_site8885] | 7.66 ± 0.2
AATATAATATAATGCACACATAAAAAAAAAATCAAA [CACACA_site122] | 11.2 ± 1
AAGAAAATATAACAAAGTAAAAACATATTATATATA [TGCATGCA_negctrl_site248] | 7.34 ± 0.34
TTTATATTTATGTAGGTGCATTTGTTTACAACATAT [GTGCAC_site9511] | 10.8 ± 0.71

Sequence | gcPBM binding intensity (ln)
AATATGTAAATATGGGTGCTTTAAAATATATTCATT [GTGCAC_site9583] | 11.1 ± 0.66
TTTTTAATCAGAAATATTTATTAAAGAATTTTATAG [GTGCAC_negctrl_site725] | 7.32 ± 0.34
TTTAATTTGATAGACACATGCACACGTGCAATACTT [TGCATGCA_site777] | 10.95 ± 0.021
TATAATAAATCAAATGCACACACACTAATAAAAAAA [CACACA_site7937] | 9.15 ± 0.11
TGTAATTGTTTAAAGGGTACATATATCAGATGTCTT [XGTACX_site5877] | 7.62 ± 0.54
CATATAAAAAATATGGTGCAGTTTTTTTTTTTTTTT | 10.2 ± 0.23
TATACATATGTATGCACACATACATACACATAGAAT [CACACA_site3480] | 8.8 ± 0.13
TCCCAATTTCTATCCTGTACAGACATAAATATATAC [XGTACX_site5937] | 8.31 ± 0.49
TTTTTTTTTTTTTTTACACACTGCATACAAGAAAAA [CACACA_site5642] | 8.54 ± 0.66
GATAAAATCACTGGTGCATGTAGATATATAATATTA [TGCATGCA_site589] | 9.12 ± 0.085
ACCCATTTGATAATAATGCACACCACATATATTTAT [CACACA_site3061] | 11 ± 0.63
AGGAAAATTATGAATGGTACAGAATATATTAGGAGA [XGTACX_site6282] | 8.05 ± 0.74
ACAAAAAAAATAAGCACACATATATATATATATATA [CACACA_site816] | 9.38 ± 0.36
TATGTTTGTGTATATATTTATTTTTATGTAATTATA [GTGCAC_negctrl_site219] | 7.75 ± 0.45
AAAATAATAATAGGCACACATATATATATATATATA [CACACA_site2058] | 9.36 ± 0.32
AAAGATATAAATTACTGTACTAATGAAATTGGTAAA [XGTACX_site3582] | 7.67 ± 0.28
ATATATTTAAACTACACACGCATATCTTAGAAATAA [CACACA_site1272] | 7.77 ± 0.54
AAAATCTAATATAATGCACACATAAAAAAAAATCAA [CACACA_site9211] | 10.9 ± 0.59
ATGAAATATGCACAGTGTACTTTTATGAGGAACATA [XGTACX_site426] | 9.045 ± 0.064
TTATATAATTTAATAGTGCAATTATATTAATTTTTC | 9.82 ± 0.42
TTTTGTTACTTTTATGTGCACTTATAAAACGAACTA [GTGCAC_site9551] | 11.3 ± 0.085
TATTTCTTTTGGTTGGTGCATAAAATAATACAATAT [GTGCAC_site9916] | 11.2 ± 0.59
TTTTTACTATAAGGGGAAAAAAAAAAAAATAATATA [XGTACX_negctrl_site279] | 7.78 ± 0.28
CATAATACATATAACACACACAATTATACATAAAAT [CACACA_site3233] | 7.88 ± 0.33

Sequence | gcPBM binding intensity (ln)
TATTCTTCAATTTAAAGTACAAAAATTACTATACTT [XGTACX_site6599] | 7.58 ± 0.28
ATGTATGCAAAAATGGTGCATATTAAATGTATAACA [GTGCAC_site9722] | 10.8 ± 0.49
ATAACAAAAATCCTTGTGCACTATTTTAATAGAGTC | 11.4 ± 0.12
ATAAAAATAAAAAGTGTGCACACAAAAATATATATA [GTGCAC_site9931] | 9.96 ± 0.33
TTTTTTGAATTTAAAAGTACAGGCTTTTACCAAATA [XGTACX_site1356] | 7.7 ± 0.45
TTATATTTTACAAATGCACACATAATTTTTTTTTTT [CACACA_site8890] | 9.04 ± 0.19
TATATATATATTTATACACACATTAGTGTAGACATG [CACACA_site8964] | 8.915 ± 0.021
ATATATATATATTTCGCACACATAATCTTATTAAAT [CACACA_site2579] | 9.22 ± 0.31
TTTTTTTTTTTGTGTGCATGTGCTAGGAAAGGTAGG [TGCATGCA_site330] | 8.85 ± 0.11
ATATATATTTTTAATTGTACAGAATTAAAAATATTG [XGTACX_site1967] | 7.64 ± 0.45
TTTTCTTACACGAATTTTAAATTCAATATTAAACAT [CACACA_negctrl_site286] | 8.03 ± 0.44
TTTCTTTCTTTCTTTTTTTAAATATTTTTTAAAAAT [TGCATGCA_negctrl_site206] | 7.98 ± 0.62
AGTAGATTTTTATTAGTGCATTTTATACTACAAAAA | 9.71 ± 0.24
TTTTTTTTTATAAATACACACGTACGGGTGCATAAC [CACACA_site8444] | 10.9 ± 0.73
TTATTAAAAATGGTATGTACGCACATAATATATATA [XGTACX_site3230] | 8.56 ± 0.51
TATTATAATATATTTGTGCACATAATACCTCCGCTA [GTGCAC_site9570] | 10.7 ± 0.18
TGCATAAATTTATGCACACATAAAAAAAAAAAAAAA [CACACA_site2923] | 10 ± 0.64
CAAAAAACAACAGATCGTACAAAATATTATATATAT [XGTACX_site2285] | 8.12 ± 0.67
TTTTAGTTAATTCATGCATGTAAAGTTTTATTTATA [TGCATGCA_site252] | 7.72 ± 0.54
ATGGATTATTTTTAAACATGCAGTAGTGATGAAAAA [TGCATGCA_site346] | 8.36 ± 0.53
AATATAAGTTTATTAGTGCACAGATAAATATATATT [GTGCAC_site9784] | 11.4 ± 0.23
